Experimental data taken from PubChem BioAssay AID803 (The Scripps Research Institute Molecular Screening Center, 2007).
Hit rate of the full screen: of about 140,000 compounds, about 680 (0.49%) were called active. The sample holds actives, similar compounds and a random draw of the others, so the mix is not that of the screen. No stated cut-off is given here; in the data, active means activation above about 5% (passing the limit was not always enough); inactive means the rest.

Biological target: Galanin receptor type 2 (Homo sapiens) (UniProt O43603)
Sequence (O43603 whole entry, looked up): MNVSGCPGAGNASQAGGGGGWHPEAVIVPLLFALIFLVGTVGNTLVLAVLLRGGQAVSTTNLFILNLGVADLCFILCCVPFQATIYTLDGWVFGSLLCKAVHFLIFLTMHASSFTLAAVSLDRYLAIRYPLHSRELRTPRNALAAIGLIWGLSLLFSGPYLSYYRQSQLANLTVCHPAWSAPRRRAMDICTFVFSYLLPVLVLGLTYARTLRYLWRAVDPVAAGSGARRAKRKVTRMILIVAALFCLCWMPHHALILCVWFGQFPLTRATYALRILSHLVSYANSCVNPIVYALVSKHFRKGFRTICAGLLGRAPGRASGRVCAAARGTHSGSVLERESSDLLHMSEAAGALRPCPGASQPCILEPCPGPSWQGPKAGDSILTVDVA
Experiment: human galanin receptor 2 activators – cell-based, primary screen (AID 803);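 further: 0% = vehicle buffer wells and 100% = reference agonist at full effect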
Conditions: GALR2-expressing cells, agonist activation read-out; active compounds read high; concentration not given here

| Structure (SMILES) | activation |
| --- | --- |
| Cc1ccc(-n2c(-c3ccc([N+](=O)[O-])cc3)nc3ccccc3c2=O)cc1 | -0.79% (inactive) |
| Cc1cccc(N2C(=O)NC(=O)/C(=C\c3cnn(-c4ccccc4)c3)C2=O)c1 | 34.2% (active) |
| COc1cc(Cn2c(N)c(C(=O)NCc3ccco3)c3nc4ccccc4nc32)cc(OC)c1OC | 25% (active) |
| CC(=O)c1c(C)n(C(C)C)c2ccc(O)cc12 | 0.6% (inactive) |
| O=C1NC(=O)N(c2ccc(F)cc2)C(=O)/C1=C/c1ccc2c(c1)CCCN2Cc1ccccc1 | -0.69% (inactive) |
| CCOC(=O)c1c(N)n(CCN2CCOCC2)c2nc3ccccc3nc12 | 1.16% (inactive) |
| CCOC(=O)c1c(N)n(Cc2ccccc2)c2nc3ccccc3nc12 | -0.61% (inactive) |
| CCOP(=O)(OCC)C(NC(=O)c1ccc(C)cc1)C(Cl)(Cl)Cl (stereo not given) | -0.73% (inactive) |
| COc1c(O)ccc2c1-c1c3c(cc4c1C(C2)N(C)CC4)OCO3 (stereo not given) | -1.66% (inactive) |
| CN1CCN(C(=S)SCC(=O)Nc2ccc(Cl)cc2C(=O)c2ccccc2)CC1 | -0.06% (inactive) |
